Data on nine molecules can be found in PubChem BioAssay (NCATS).

The target of assay [1] is ATP-dependent 6-phosphofructokinase (Trypanosoma brucei brucei) (UniProt O15648). Briefly: qHTS Assay to Find Inhibitors of T. brucei phosphofructokinase: hit validation (AID 492961).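 Further: luminescence reports ADP formed as PFK phosphorylates fructose-6-phosphate with ATP; on the % scale 0 is the no-effect control and ±100 the full control effect.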 The method in brief:
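Inhibition of parasite PFK is measured as reduced ADP formation, quantified via luciferase after ATP depletion. Assay used 0.1 mM ATP, 0.5 mM F6P, 1.25 nM enzyme, 45 min incubation.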

The nature of assay [2]: qHTS profiling for inhibitors of Plasmodium falciparum proliferation (AID 504749). Further: potency means the concentration at half of the fitted maximal effect.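 On activity, negative = inhibition: 0% = DMSO vehicle and full inhibition = artemisinin control.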 On all read-outs here: nearly all actives have a fitted effect of over 60% in size. The conditions noted are these: P. falciparum in erythrocytes, SYBR Green DNA, 72 h; for activity, negative = inhibition: at 28.7 µM (top of the series). The essentials:
(§1)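 Each compound contacts P. falciparum-infected red blood cells for 72 h at 37 C; lysis buffer (Tris, EDTA, saponin, Triton X, SYBR Green I) is added and fluorescence measured next morning; values normalized to controls.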

Assay [3] deals with 3D7. Described as above. Conditions: P. falciparum in erythrocytes, SYBR Green DNA, 72 h; series mostly up to 28.7 µM. The method in brief:
as §1

In assay [4] the test system is ATS189. Described as above. Conditions: P. falciparum in erythrocytes, SYBR Green DNA, 72 h; series mostly up to 28.7 µM. The essentials: as §1
Assay [5] has as its system CP185. The description is as above. The conditions noted are these: P. falciparum in erythrocytes, SYBR Green DNA, 72 h; series mostly up to 28.7 µM. The method in brief: as §1
The subject of assay [6] is CP191. The description is as above. The conditions noted are these: P. falciparum in erythrocytes, SYBR Green DNA, 72 h; series mostly up to 28.7 µM. The method in brief:
as §1

The test system of assay [7] is CP192. Described as above. Conditions: P. falciparum in erythrocytes, SYBR Green DNA, 72 h; series mostly up to 28.7 µM. The method in brief:
as §1

In assay [8] the test system is CP194. The assay is described as above. The conditions noted are these: P. falciparum in erythrocytes, SYBR Green DNA, 72 h; series mostly up to 28.7 µM. The essentials: as §1
Assay [9] has as its system CP211. The description is as above. The conditions noted are these: P. falciparum in erythrocytes, SYBR Green DNA, 72 h; series mostly up to 28.7 µM. The essentials: as §1
The test system of assay [10] is CP217. Described as above. Conditions: P. falciparum in erythrocytes, SYBR Green DNA, 72 h; series mostly up to 28.7 µM. The method in brief: as §1
Assay [11] deals with CP238. Described as above. Conditions: P. falciparum in erythrocytes, SYBR Green DNA, 72 h; series mostly up to 28.7 µM. The essentials: as §1
Assay [12] concerns CP252. The assay is described as above. The conditions noted are these: P. falciparum in erythrocytes, SYBR Green DNA, 72 h; series mostly up to 28.7 µM. The method in brief: as §1
Assay [13] concerns CP262. The description is as above. Conditions: P. falciparum in erythrocytes, SYBR Green DNA, 72 h; series mostly up to 28.7 µM. The method in brief:
as §1

Assay [14] relates to CP265. The assay is described as above. The conditions noted are these: P. falciparum in erythrocytes, SYBR Green DNA, 72 h; series mostly up to 28.7 µM. The essentials:
as §1

In assay [15] the test system is CP269. The assay is described as above. Conditions: P. falciparum in erythrocytes, SYBR Green DNA, 72 h; series mostly up to 28.7 µM. The essentials: as §1
For assay [16], the system named is CP286. The description is as above. The conditions noted are these: P. falciparum in erythrocytes, SYBR Green DNA, 72 h; series mostly up to 28.7 µM. The method in brief:
as §1

The test system of assay [17] is CP329. The description is as above. Conditions: P. falciparum in erythrocytes, SYBR Green DNA, 72 h; series mostly up to 28.7 µM. The method in brief: as §1
The subject of assay [18] is Dd2. The description is as above. The conditions noted are these: P. falciparum in erythrocytes, SYBR Green DNA, 72 h; series mostly up to 28.7 µM. The method in brief:
as §1

The subject of assay [19] is ECU. Described as above. Conditions: P. falciparum in erythrocytes, SYBR Green DNA, 72 h; series mostly up to 28.7 µM. The method in brief:
as §1

Assay [20] deals with FAB9. The assay is described as above. The conditions noted are these: P. falciparum in erythrocytes, SYBR Green DNA, 72 h; series mostly up to 28.7 µM. The essentials: as §1

Records with an inconclusive call do not appear. Values without a mark were called inactive. Activity calls are given as the source filed them. The call rests on the fitted dose curve; in most records, active means well fitted curve in the direction sought with a large enough effect; inconclusive means small, poorly fitted or top-dose-only effect, or another doubt; inactive means no such curve, though single readings can be large; an effect the other way counts as inactive or inconclusive.

Chain of ATP-dependent 6-phosphofructokinase (Trypanosoma brucei brucei) (O15648 whole entry, looked up): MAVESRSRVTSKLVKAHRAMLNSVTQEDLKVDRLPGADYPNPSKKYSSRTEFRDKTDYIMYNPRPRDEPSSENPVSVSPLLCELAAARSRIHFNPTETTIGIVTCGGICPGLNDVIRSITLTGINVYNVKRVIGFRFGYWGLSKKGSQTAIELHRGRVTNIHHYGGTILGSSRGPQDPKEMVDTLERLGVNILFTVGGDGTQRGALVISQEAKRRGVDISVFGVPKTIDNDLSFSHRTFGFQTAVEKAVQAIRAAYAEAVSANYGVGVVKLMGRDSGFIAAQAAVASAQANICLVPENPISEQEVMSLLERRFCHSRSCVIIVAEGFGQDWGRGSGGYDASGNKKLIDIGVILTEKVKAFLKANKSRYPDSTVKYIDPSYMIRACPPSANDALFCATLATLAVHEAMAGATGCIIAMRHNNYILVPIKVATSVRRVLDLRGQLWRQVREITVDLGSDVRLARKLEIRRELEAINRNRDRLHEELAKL

As for `COC(c1ccccc1)(c1ccccc1)C(Oc1nc(C)cc(C)n1)C(=O)O` (centres undefined), the Potency entry in assay [1], in assay [3], in [4], in assay [5], in assay [6] and in assay [7] was “inactive” throughout. The Potency entry in assay [8], in assay [9], in assay [10], in [11], in assay [12] and in assay [13] was “inactive” throughout. Moreover, the Potency result in assay [14], in [15], in [16], in [17], in assay [18] and in [19] was “inactive” throughout. Further, the Potency result in assay [20] is “inactive”. Besides, the values for the activity, negative = inhibition in assay [2] (parasite line A) and in assay [2] (parasite line B) were 2.94% and 8.39%, respectively.

As for `C[S+](C)CC[C@H](N)C(=O)O`, the Potency entry in [1], in assay [3], in assay [4], in [5], in [6] and in [7] was “inactive” throughout. Moreover, the Potency result in assay [8], in assay [9], in assay [10], in assay [11], in assay [12] and in assay [13] was “inactive” throughout. For the same molecule, the Potency result in assay [14], in [15], in [16], in assay [17], in assay [18] and in assay [19] was “inactive” each time. In addition, the Potency result in [20] is “inactive”. Moreover, the activity, negative = inhibition in [2] (parasite line A) is 2.14%; in assay [2] (parasite line B), 12.4%.

`C=NC(C(=O)NC1C(=O)N2C1SC(C)(C)C2C(=O)O)c1ccccc1` (centres undefined): the Potency result in assay [1], in assay [3], in assay [4], in assay [5], in assay [6] and in assay [7] was “inactive” throughout. Also, the Potency result in assay [8], in [9], in [10], in assay [11], in [12] and in assay [13] was “inactive” throughout. Moreover, the Potency result in assay [14], in assay [15], in [16], in [17], in assay [18] and in [19] was “inactive” each time. The Potency result in [20] was “inactive”. The results for the activity, negative = inhibition in [2] (parasite line A) and in assay [2] (parasite line B) were 7.65% and -6.25%, respectively.

With `CCCCCCCCCCCCCCCC(=O)OC[C@H](O)[C@H]1OC[C@@H](O)[C@@H]1O`, the Potency entry in assay [1], in assay [3], in [4], in assay [5], in assay [6] and in assay [7] was “inactive” in each case. The Potency entry in assay [8], in [9], in assay [10], in assay [11], in assay [12] and in [13] was “inactive” throughout. Moreover, the Potency result in assay [14], in assay [15], in assay [16], in assay [17], in [18] and in [19] was “inactive” throughout. The Potency entry in assay [20] was “inactive”. For the same molecule, the results for the activity, negative = inhibition in assay [2] (parasite line A) and in assay [2] (parasite line B) were -0.407% and -6.82%, respectively.

With `C=CC1CN2CCC1CC2[C@@H](O)c1ccnc2ccc(OC)cc12` (some centres undefined), in assay [1], the Potency entry is “inactive”. The Potency in assay [2] (parasite line A) was 50.1 nM (active); in [2] (parasite line B) it was 56.2 nM (active); in assay [3], 79.4 nM (active); in assay [4], 316 nM (active); in assay [5] it was 501 nM (active); in assay [6], 224 nM (active). Besides, the Potency is 757 nM (active) in assay [7]; 536 nM (active) in [8]; 675 nM (active) in assay [9]; 501 nM (active) in assay [10]; 891 nM (active) in [11]; 355 nM (active) in [12]. Also, the Potency in assay [13] was 338 nM (active); in assay [14] it was 355 nM (active); in assay [15] it was 601 nM (active); in assay [16] it was 282 nM (active); in assay [17], 953 nM (active); in [18], 282 nM (active). For the same molecule, the results for the Potency in assay [19] and in [20] were 112 nM (active) and 79.4 nM (active), respectively.

On to `NC(=O)C1CC2(NC(=O)NC2=O)c2cc(F)ccc2O1` (centres undefined), for which the Potency entry in [1], in [3], in assay [4], in assay [5], in assay [6] and in [7] was “inactive” in each case. Moreover, the Potency entry in assay [8], in [9], in [10], in assay [11], in assay [12] and in [13] was “inactive” in each case. For the same molecule, the Potency entry in [14], in assay [15], in assay [16], in assay [17], in assay [18] and in [19] was “inactive” in each case. In addition, in assay [20], the Potency entry was “inactive”. Moreover, the activity, negative = inhibition in [2] (parasite line A) is 9.13%; in [2] (parasite line B), 7.45%.

Turning to `CCCCC(=O)OCC(=O)[C@]1(O)Cc2c(O)c3c(c(O)c2[C@H](OC2CC(NC(=O)C(F)(F)F)C(O)C(C)O2)C1)C(=O)c1c(OC)cccc1C3=O` (some centres undefined), the Potency entry in assay [1] was “inactive”. Also, the Potency in assay [2] (parasite line A) was 2240 nM (active); in [2] (parasite line B), 2510 nM (active); in assay [3], 1580 nM (active); in assay [4], 3160 nM (active); in assay [5] it was 2240 nM (active); in assay [6], 2510 nM (active). Further, the Potency in assay [7] was 2390 nM (active); in [8], 3010 nM (active); in assay [9] it was 1690 nM (active); in [10], 3160 nM (active); in assay [11], 2510 nM (active); in [12], 2510 nM (active). The Potency in assay [13] was 1900 nM (active); in assay [14], 3160 nM (active); in [15], 1690 nM (active); in assay [16], 1580 nM (active); in assay [17] it was 3790 nM (active); in assay [18], 2240 nM (active). Besides, the Potency is 2510 nM (active) in assay [19] and 11200 nM (active) in assay [20].

On to `CC[C@@]1(O)C[C@H](O[C@H]2C[C@@H](N(C)C)[C@@H](O[C@H]3C[C@@H](O)[C@@H](O[C@H]4CCC(=O)[C@@H](C)O4)[C@@H](C)O3)[C@@H](C)O2)c2c(cc3c(c2O)C(=O)c2c(O)cccc2C3=O)[C@H]1C(=O)OC`, for which the Potency result in assay [1] was “inactive”. Besides, the Potency in [2] (parasite line A) is 141 nM (active); in assay [2] (parasite line B), 199 nM (active); in [3], 126 nM (active); in assay [4], 355 nM (active); in assay [5] it was 251 nM (active); in assay [6] it was 199 nM (active). For the same molecule, the Potency in assay [7] was 1070 nM (active); in assay [8] it was 953 nM (active); in assay [9] it was 849 nM (active); in assay [10], 251 nM (active); in [11], 178 nM (active); in assay [12], 224 nM (active). The Potency in assay [13] is 757 nM (active); in assay [14] it was 224 nM (active); in assay [15], 849 nM (active); in assay [16], 39.8 nM (active); in assay [17], 849 nM (active); in assay [18], 89.1 nM (active). In addition, the results for the Potency in [19] and in [20] were 355 nM (active) and 891 nM (active), respectively.

Turning to `CC1OC(OCC2OC(Oc3c(-c4ccc(OCCO)c(OCCO)c4)oc4cc(OCCO)cc(O)c4c3=O)C(O)C(O)C2O)[C@@H](O)C(O)C1O` (some centres undefined), the Potency result in assay [1], in assay [3], in assay [4], in assay [5], in [6] and in [7] was “inactive” each time. The Potency result in assay [8], in assay [9], in assay [10], in [11], in assay [12] and in assay [13] was “inactive” in each case. Moreover, the Potency result in assay [14], in assay [15], in [16], in assay [17], in [18] and in assay [19] was “inactive” throughout. Moreover, the Potency result in [20] was “inactive”. For the same molecule, the values for the activity, negative = inhibition in assay [2] (parasite line A) and in assay [2] (parasite line B) were -11% and 4.27%, respectively.
